Results on 40 molecules are retold here after PubChem BioAssay (EPA / NIEHS).

Active and inactive are the calls of the source. How the source made its calls: active means hit-call score of the fitted dose curve at least 0.9, where 1 is the maximum; inactive means score below 0.9.

Read-out in this experiment: Cyclin D1 (CCND1), CCND1 (gene 595)
The experiment can be described thus: LTEA_HepaRG_CCND1: Life Technologies and Expression Analysis (LTEA) Assay for Cyclin D1 (CCND1) using HepaRG (AID 2283451).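 On AC50: TaqMan qRT-PCR transcript level normalised to ACTB GAPDH and POLR2A housekeeping genes.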 Conditions: mRNA level, 48 h; actives raise or lower the signal. The protocol:
LTEA_HepaRG is a cell based, multiplexed-readout assay that uses HepaRG, a human liver cell line, with measurements taken at 48 hours after chemical dosing on a 96-well plate.LTEA_HepaRG_CCND1 is one of 102 assay component(s) measured in the LTEA HepaRG cell culture assay. It is a marker of Cell proliferation, survival, death.Data from the assay component LTEA_HepaRG_CCND1 was analyzed into 1 endpoint. This assay endpoint, LTEA_HepaRG_CCND1, was analyzed with bidirectional fitting relative to DMSO as the negative control and baseline of activity. Using a type of inducible reporter, measures of mRNA induction for gain or loss-of-signal activity can be used to understand regulation of transcription factor activity. To generalize the intended target to other relatable targets, this assay endpoint is annotated to the cell cycle intended target family, where the subfamily is Cell proliferation, survival, death.
A total of 1060 chemcials from the ToxCast library were tested in eight-point concentration-response experiments. Cell culture and cytotoxicity assays were conducted at Thermo Fisher Scientific's Custom Services facility (Madison, WI). A single lot of human HepaRG cells (Thermo Fisher Scientific, Frederick, MD) was used for the cell culture experiments. 96-well format collagen type I coated plates of human HepaRG cells were prepared using established methods. Briefly, cryopreserved HepaRG cells were thawed, plated at a density of approximately 100,000 cells/well in HepaRG Thaw, Plate, and General Purpose media (HPRG770, Thermo Fisher Scientific), and incubated for 48 hours. 0.5% DMSO was selected as vehicle control to balance the requisite need of DMSO in HepaRG cultures to maintain differentiation (for example, baseline metabolism, proportions of hepatocytes vs. cholangiocytes), while enabling further hepatic receptor pathway activation (for example, PXR and CAR) in response to chemical exposure. 48 hours after plating, the culture medium was replaced with HepaRG Serum-Free Incudtion Media. Cells were exposed to each test chemical in duplicate and maintained in CO2 incubators for another 48 hours. Chemical plates were thawed to room temperature and 200x concentrations of treatment groups were prepared. 8-point conentration-reponse curves were made with the highest exposure at 100 uM, followed by half-log dilutions, all in 0.5% DMSO. Each test plate contained variouse controls, induction positive controls (1mM phenobarbital), cytotoxicity positive controls ([…] aflatoxin B1), vehicle controls (0.5% DMSO), and total lysis controls (0.5% DMSO). Cell morphology images were taken using an Essen IncuCyte FLR automated microscope, with six 96-well plates imaged in about 24 minutes. Images were captured and exported and JPEG files. Spent culture media was transfered to black-well plates for the LDH assay, and remaining media was sorted at -80 C for later use. Cells were treated with RLT buffer and frozen until shipped for gene expression analysis. Total RNA was isolated from the cell suspension in 75 uL of Buffer RLT (Qiagen, Germantown, MD 20874) by Quintiles/Expression Analysis (Durham, NC) using a custom isolation procedure. Total RNA from each plate well was transferred to a preamplification plate. Fluidigm's 96.96 Dynamic ArrayTM (Fluidigm, Amsterdam, the Netherlands) technology was used for gene expression analyses by quantitative reverse transcription polymerase chain reaction (qRT-PCR, performed by Quintiles/Expression Analysis, Durham, NC)89. Standard TaqManTM Assays (Applied Biosystems/ThermoFisher Scientific, Foster City, CA) were used to assess the expression of 93 genes selected based on their selectivity and sensitivity to important hepatic receptors known to be modulated by environmental chemicals; importance in human hepatocyte functionality; and hepatotoxicity. […]
With `O=c1c(-c2ccc(O)cc2)coc2cc(O)cc(O)c12`, the result was inactive.

In the case of `CC(O)CC(C)(C)O` (stereo not given), the outcome was inactive. The same measure, in the same setting: next, `COc1cccc([C@H](O)C2CCN(CCc3ccc(F)cc3)CC2)c1OC`: “inactive”; `O=C(O)c1ccccc1-n1cc(C(=O)O)c(=O)c2cc(Nc3c(F)cc(F)cc3Cl)c(Cl)cc21`: “inactive”. The same measure, in the same setting: next, `NCc1cccc(C2CCN(C(=O)c3ccc(C#Cc4ccccc4F)o3)CC2)c1`: “inactive”; `CC1(C)NC(=O)N(c2ccc([N+](=O)[O-])c(C(F)(F)F)c2)C1=O`: “inactive”. The term AC50 denotes the concentration at which the activity in the assay is half-maximal. Take `CN1C(=O)N(c2ccccc2Br)Cc2cnc(Nc3ccc4c(c3)OCC(CO)O4)nc21` (stereo not given): the half-maximal activity concentration (AC50) was 50 µM (active).

Regarding `CO[C@H]1/C=C/O[C@@]2(C)Oc3c(C)c(O)c4c(O)c(c(/C=N/N5CCN(C)CC5)c(O)c4c3C2=O)NC(=O)/C(C)=C\C=C\[C@H](C)[C@H](O)[C@@H](C)[C@@H](O)[C@@H](C)[C@H](OC(C)=O)[C@@H]1C`, the molecule was classed as inactive. The same measure, in the same setting: next, `CCO[Si](CCCNC(N)=O)(OCC)OCC`: “inactive”; `c1ccc2n[nH]nc2c1`: “inactive”. Turning to `CN(C)C(=O)C1(N2CCCCC2)CCN(CC[C@@]2(c3ccc(Cl)c(Cl)c3)CN(C(=O)c3ccccc3)CCO2)CC1`, the AC50 is 47.2 µM (active). Regarding `CCCCOC(=O)c1ccc(O)cc1`, the outcome was inactive. The same measure, in the same setting: next, `O=C=NCCCCCCN=C=O`: “inactive”.

For `O=C1CCC(C2CCCCC2)CC1`, the result was inactive. For the molecule `C[C@]12CC[C@@H]3c4ccc(O)cc4CC[C@H]3[C@@H]1CC[C@H]2O`, the molecule was classed as inactive. Same read-out and setting: next, `O=C(O)c1ccccc1C(=O)OCc1ccccc1`: “inactive”. As for `Cc1oc2c(NC(=O)c3c(Cl)cccc3Cl)cccc2c1C(C)(C)O`, the molecule was called inactive. Still for that read-out and setting: next, `OCCO`: “inactive”. Consider `CCCCOC(=O)CC(CC(=O)OCCCC)(OC(C)=O)C(=O)OCCCC`, for which the molecule was called inactive. Still for that read-out and setting: next, `CCCCCCCCN(C)CCCCCCCC`: “inactive”. Still for that read-out and setting: next, `Oc1ccc2ccccc2c1`: “inactive”; `CCCCCCCC[Si](OCC)(OCC)OCC`: “inactive”. As for `COCC(C)OCC(C)OCC(C)O` (stereo not given), the molecule was classed as inactive. The same measure, in the same setting: next, `CCCCCCCCCCCO`: “inactive”. `O=C(O)Cc1cc(I)c(Oc2ccc(O)c(I)c2)c(I)c1`: the concentration at half-maximal activity (AC50) is 87.5 µM (active). As for `CC[C@H](NC(=O)c1cc(F)ccc1NS(=O)(=O)c1cccc2cccnc12)c1ccccc1`, the outcome was inactive.

Turning to `O=C(Nc1ccc(Cl)cc1)Nc1ccc(Cl)c(Cl)c1`, the outcome was inactive. As to `CC1=CC(=O)/C(=C(/C)O)C(=O)O1`, the molecule was called inactive. Still for that read-out and setting: next, `Cc1ncc(CO)c(CO)c1O`: “inactive”. On to `CC(C)(C)c1cc(/C=C2\SC(N)=NC2=O)cc(C(C)(C)C)c1O`, for which the AC50 was 39.3 µM (active). Regarding `c1ccc2ccccc2c1`, the call was inactive. For the molecule `NC(=O)c1nc(-c2cccc(-c3cc(F)ccc3OCC(F)(F)C(F)(F)F)c2)n[nH]1`, the outcome was inactive.

Consider `O=CCCCC=O`, for which the result was inactive. On to `O=C1c2ccccc2C(=O)N1CCc1noc(-c2ccc(CN3CCCCCC3)s2)n1`, for which the molecule was called inactive. Turning to `CCCCCCCCCC(=O)O`, the call was inactive. As for `CC(C)(C)c1csc(-c2cc3cc(OCc4ccccc4CC(=O)O)ccc3o2)n1`, the concentration at half-maximal activity (AC50) was 50 µM (active). Regarding `c1ccc(C[n+]2cccc3ccccc32)cc1`, the outcome was inactive. Take `COc1cc(C(=O)NC2CCN(C)CC2)ccc1Nc1ncc2c(n1)N(C1CCCC1)CC(F)(F)C(=O)N2C`: the concentration at half-maximal activity (AC50) was 46.5 µM (active). For `C[C@]12CC[C@@H]3c4ccc(O)cc4CC[C@H]3[C@@H]1CCC2=O`, the call was inactive. Still for that read-out and setting: next, `CCN(Cc1cccnc1)C(=O)c1cccc(Cl)c1[C@]1(C)C(=O)N(Cc2ccc(OC)cc2OC)c2ccc(Cl)cc21`: “inactive”.
